Assay results from PubChem BioAssay (NCI).
Several values for one entry are separate records, joined by “and”; a condition that tells them apart may be missing. Equal entries are not always repeated. Compounds without any hit were thinned out: in the full panel of roughly 79,000, 15% have a hit. More than one record can exist for a structure, and the calls need not agree. Activity calls are given as the source filed them. No stated cut-off is given here; in the data, active means growth inhibition above about 70%; inactive means the rest.

Columns and labels:
[1] = NCI Yeast Anticancer Drug Screen. Data for the rad50 strain (AID 155);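 further: 0% = growth of vehicle-only cultures of the same strain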; details: S. cerevisiae rad50 strain growth inhibition; at 50.0 µM; stronger effect = higher value
Procedure, shortened: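 Cells are treated with compound, grown, and their growth is then scored against vehicle-only cultures of the same repair-deficient yeast strain.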

[2] = NCI Yeast Anticancer Drug Screen. Data for the mec2-1 strain (AID 157); details: S. cerevisiae mec2-1 strain, at 50.0 µM, stronger effect = higher value
Procedure, shortened: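 Compounds were applied to mec2-1 yeast cells. Their growth was then compared with that of vehicle-treated cultures to give growth inhibition.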

[3] = NCI Yeast Anticancer Drug Screen. Data for the sgs1 mgt1 strain (AID 161);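 further: 0% = growth of cultures given vehicle only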; details: S. cerevisiae sgs1 mgt1 strain, at 50.0 µM, stronger effect = higher value
Procedure, shortened: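 Percent growth inhibition was derived by comparing compound-exposed mutant yeast with vehicle-exposed cultures. The strain carries alterations in DNA damage repair.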

[4] = NCI Yeast Anticancer Drug Screen. Data for the cln2 rad14 strain (AID 165);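 further: 0% = growth equal to vehicle treated cultures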; details: S. cerevisiae cln2 rad14 strain, at 50.0 µM, stronger effect = higher value
Procedure, shortened: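 Strain: cln2 rad14 yeast, altered in cell cycle control and DNA damage repair. Read-out: growth inhibition vs vehicle.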

[5] = NCI Yeast Anticancer Drug Screen. Data for the bub3 strain (AID 167); details: S. cerevisiae bub3 mutant strain, at 50.0 µM, stronger effect = higher value
Procedure, shortened: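 Part of a panel of yeast mutants defective in DNA damage repair or cell cycle regulation. Each strain is grown with compound, and inhibition is calculated relative to solvent-treated cultures.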

[6] = NCI Yeast Anticancer Drug Screen. Data for the mlh1 rad18 strain (AID 175); details: S. cerevisiae mlh1 rad18 strain growth inhibition; at 50.0 µM; stronger effect = higher value
Procedure, shortened: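 A repair-deficient yeast strain is exposed to test compound, and growth is scored relative to vehicle-treated controls.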

Measured: growth inhibition

CCCOC(=O)c1ccc(OCC)cc1
inactive: [1] 22.4% and -20.6% | [2] 8.2% and -9.8% | [3] 12.6% and 3.1% | [4] -8% and -42.6% | [5] -11.2% and -16.6% | [6] 15.2% and -23.6%

CC(O)COc1ccc(C2CCCCC2)cc1 (stereo unspecified)
inactive: [1] 27.9% and 8% | [2] 10.4% and -21.6% | [3] 7.3% and 16.4% | [4] -10.2% and -25.9% | [5] -2.55% and -5.5% | [6] -11.6% and 13%

CCCCCCCCCCCC(=O)Nc1ccccc1
inactive: [1] -22.6% and -29.2% | [2] -4.05% and -16.9% | [3] 1.2% and -18.3% | [4] -31.7% and -71% | [5] 24.8% and -9.7% | [6] 14.4% and -31.1%

NNC(=O)NC(N)=O
inactive: [1] -48.6% and -20.2% | [2] -26.1% and -25.7% | [3] -27.2% and -9.95% | [4] -20.4% and -17.9% | [5] 1.2% and -27.1% | [6] -4.3% and -22.3%

O=C1CC2(CC=CCC23OCCO3)CC(CI)O1 (stereo unspecified)
inactive: [1] -14.1% and 7.75% | [2] -8.25% and -1.25% | [3] 3.1% and 24.8% | [4] 5.9% and 5.1% | [5] -10.2% and 10.9% | [6] 10.7% and 9.55%

CCOC(=O)C(OC1OC(C(=O)OC)C(OC(C)=O)C(OC(C)=O)C1OC(C)=O)c1ccccc1 (stereo unspecified)
inactive: [1] -10.2% and -20.9% | [2] -5.7% and -8.3% | [3] -13.2% and -11.8% | [4] 0.5% and -29.8% | [5] -6.85% and -17.8% | [6] -33.1% and -35.5%

OCCN1CCNCC1
inactive: [1] 4.4% and -9.55% | [2] -0.5% and -14.3% | [3] 4.95% and -17.8% | [4] 8.3% and -15.8% | [5] -23.5% and 13.4% | [6] 1.75% and -19.2%

CC(=O)OCCN(CCOC(C)=O)C(C)=O
inactive: [1] 22.6% and -2.1% | [2] 5.7% and 8.4% | [3] 19.1% and 0.4% | [4] 7.3% and -18.9% | [5] -1.45% and -10.7% | [6] 17.9% and -3.75%

CC(Cc1ccccc1)NC1=NCCO1 (stereo unspecified)
inactive: [1] -10.2% and -16.2% | [2] -4.95% and -18.4% | [3] 0.55% and 1.5% | [4] 17.1% and -13.2% | [5] -25.9% and -27.4%
0.1% (inactive) and 72.5% (active): [6]

CCN(CC)C(=O)N1CCN(C)CC1
inactive: [1] 26.1% and -15.6% | [2] -26.9% and -4.6% | [3] 1.4% and -3.65% | [4] -41.1% and 5.8% | [5] -1.1% and 9.7% | [6] 15.2% and -8%

COCc1cc(C)c(C#N)c(=O)[nH]1
inactive: [1] -2.35% and 9.35% | [2] 1.5% and 5.35% | [3] -5% and -8.7% | [4] 17.9% and -3.65% | [5] 13.3% and -7.55% | [6] -3.9% and 0.85%

Cc1cc(=O)[nH]c2ccccc12
inactive: [1] 26.6% and 14% | [2] -6.3% and -2.8% | [3] -7.8% and -30.9% | [4] 6.3% and 21.8% | [5] 7.05% and -10.1% | [6] 6.45% and 12.5%

O=C(NC(=O)c1cn(C2OC(CO)C(O)C2O)c(=O)[nH]c1=O)OCc1ccccc1 (stereo unspecified)
inactive: [1] -3.55% and -14.8% | [2] -4.8% and 23.7% | [3] -25.6% and -8.85% | [4] 11.1% and 20.3% | [5] -19.6% and -17.8% | [6] -19.6% and 0.55%

CC(=O)CCC1CC(=O)OC1(C)C (stereo unspecified)
inactive: [1] -37.6% and 0.75% | [2] -30% and -11.2% | [3] -14.3% and -15.4% | [4] 7.85% and -5.75% | [5] -26.2% and -5.35% | [6] -26.2% and 23.8%

O=C1OCC/C1=C\c1ccco1
inactive: [1] 9.55% and -9.2% | [2] 2.2% and 3.9% | [3] 6.15% and 9.15% | [4] -19.1% and 10.9% | [5] -6.75% and 17.9% | [6] 10.3% and -6.35%

O=C(CC(=O)c1cccnc1)NC(=O)c1ccccc1
inactive: [1] -1.05% and -34.5% | [2] -2.5% and -22.1% | [3] -1.35% and -4.05% | [4] 7.85% and 12.1% | [5] 3.9% and 7.6% | [6] -6% and -1.95%

CCCCc1c(C)[nH]c(=S)[nH]c1=O
inactive: [1] -6.15% and 5.3% | [2] -14.8% and -14.1% | [3] -4.35% and 0.4% | [4] -6.1% and 13.2% | [5] -0.05% and 15% | [6] -5.45% and 2%

O=C1c2ccccc2C(=O)c2c(O)ccc(O)c21
inactive: [1] 51.5% and 39.8% | [2] 37.2% and 11.2% | [3] 54.1% and 21.6% | [4] 24.4% and 33.8% | [5] 52% and 28.9% | [6] 50.5% and 13.8%

Cc1ccc(CCO)cc1
inactive: [1] 2.3% and 2.65% | [2] 0.95% and 2.6% | [3] 6.95% and -28.1% | [4] 0.5% and -47.2% | [5] -4.9% and -6.4% | [6] -2.75% and 0.35%

Nc1nc(N)c2ncn(C3OC(CO)C(OC4OC(CO)C(O)C(O)C4O)C(O)C3O)c2n1 (stereo unspecified)
inactive: [1] -0.55% and -12.2% | [2] 12.8% and 7.45% | [3] 2.45% and -27.6% | [4] -2.65% and -19.2% | [5] 1.8% and -17.8% | [6] 22.3% and -10.3%

CCOC(=O)C1=C(C)NC(=O)NC1c1ccccc1 (stereo unspecified)
inactive: [1] 9.5% and -7% | [2] 15.1% and -20.2% | [3] -0.15% and 4.45% | [4] -19.1% and 6.95% | [5] -0.9% and 15.2% | [6] 35.9% and -8.4%
